Assay outcomes from PubChem BioAssay.
Shown is part of a subset that was picked to be rich in hits.
Pf Dd2 inh = qHTS Primary assay for Inhibitors of Plasmodium falciparum Dd2 growth in vitro; P. falciparum Dd2 growth, SYBR Green, 72 h; Potency, µM (titrated, usually from 28.9 µM), hits mostly inhibitors; 4.3% of 120,000 active; AID 1347417, 2020; active = well fitted inhibition curve with a large enough effect; note: nearly all actives have a fitted effect of over 65% in size
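Readout: SYBR Green fluorescence, 485 nm excitation, 535 nm emission, after ~16 h lysis at 37C. Before that, Dd2-infected red cells (2.5% hematocrit) grew 72 h with compound, 29 uM top final concentration.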
Numbers stand for hits; . = inactive.

SMILES	Pf Dd2 inh
COCCNC(=O)N1CCN(Cc2ccco2)CC(C(=O)O)C1 (configuration not stated)	.
Cc1cccc(OCC2(CNC(=O)C3CCCC3)C[C@@H](O)[C@@H](O)C2)n1 (some centres not stated)	.
Cc1ccc(-c2nc(C3CC(=O)N(C4CCCCC4)C3)no2)cc1 (configuration not stated)	.
COc1ccc(Cl)cc1NC(=O)c1c(NCc2cccnc2)sc2c1CCC(C)C2 (configuration not stated)	8.9µM
O=C(C1CCC(Cn2c(=O)c3sccc3n(Cc3cccc(F)c3)c2=O)CC1)N1CCCCC1 (configuration not stated)	8.9µM
O=C1C[C@@H]2CCN(C(=O)Nc3cccc(C(F)(F)F)c3)C[C@@H]2CCN1CCN1CCNC1=O	.
O=C(NCCc1nc2ccccc2n1Cc1ccc(Cl)cc1)c1ccccc1	.
CC(C)Cc1cn(CC2CCCN(C(=O)c3n[nH]c4c3CCCC4)C2)nn1 (configuration not stated)	.
Cc1ccc(CN2CCc3oc(C)c(C(=O)NCCN4CCCCC4)c3C2)cc1	1.41µM
COc1cccc(CC(=O)Nc2ccc3c(c2)CN(Cc2ccccc2OC)C(=O)C(C)O3)c1 (configuration not stated)	.
COC(=O)c1scc(-c2ccc(C)cc2)c1S(=O)(=O)N1CCN(c2ccccc2)CC1	.
C#CCOc1ccccc1-c1c(-c2ccccc2)ncn1CCCO	.
COc1ccc(C2(C(=O)NCCc3ncc(C)n3C3CC3)CC2)cc1	2.51µM
Cc1ccc(C(=O)N2CCC(N3CCCOC3=O)CC2)cc1	.
CC1=C(C(=O)OC(C)C)C(c2ccc([N+](=O)[O-])cc2)N2C(CC(=O)N3CCOCC3)=CSC2=N1 (configuration not stated)	.
COc1cc(Cl)cc(CN2CCC3(CCOCC3)CC2)c1OC	.
O=C(Cn1cccc1-c1nc(-c2ccccc2)no1)N1CCN(c2ccccc2F)CC1	7.9µM
COc1ccc(S(=O)(=O)NCC(c2ccc(N(C)C)cc2)N2CCOCC2)cc1 (configuration not stated)	.
COCCNC(=O)c1nc(-c2cccnc2)c2cnccn12	.
CCN1CCN(C(=O)Cn2ncc3c4ccccc4n(Cc4c(C)cc(C)cc4C)c3c2=O)CC1	13µM
Cc1ccccc1OCCn1cc(C(=O)c2ccco2)c2ccccc21	1.26µM
CCC(CC)NC(=O)[C@H]1CCC[C@H]1NC(=O)c1ccc(OC)nc1	.
COc1cccc(NC(=O)N2CC[C@@H](CC(=O)O)[C@@H](CC3=NCCc4ccc(C(C)(C)C)cc43)C2)c1	.
COCC1CN(S(=O)(=O)c2cccs2)CC12CCNCC2 (configuration not stated)	.
O=C1Nc2ccccc2CN(Cc2ccc(Cl)cc2)C12CCNC2 (configuration not stated)	10µM
SMILES	Pf Dd2 inh
CCN(CC)Cc1ccc2c(c1)CNCCO2	.
O=C(NCCc1ccncc1)C1CN(C(=O)Cc2ccccc2Cl)CC12CCOCC2 (configuration not stated)	.
Cc1occc1C(=O)N1C[C@@H](CO)[C@H](c2nc(C3CC3)no2)C1	.
Cc1ccc(C)c(Nc2nn3c(=O)c4ccc(C(=O)NCCc5ccccc5)cc4nc3s2)c1	.
CCNC(=O)Cc1ccc(N(Cc2ccc(C)cc2)C(=O)c2ccco2)cc1	.
Cn1ncc(N2CCC(CNC(=O)C3(c4ccccc4)CCCC3)C2)cc1=O (configuration not stated)	.
COc1ccc(C(=O)NC[C@@H]2C=C(C)[C@H](CC(=O)N3CCOCC3)C[C@H]2C(C)C)cc1	.
Cc1nonc1CC(=O)N1CCC2(CCC(=O)N(CCc3ccncc3)C2)CC1	.
COc1ccc(NC(=O)c2ccc(-c3cccc(Cl)c3C)o2)cc1	.
COC1CCCN(Cc2cn(-c3ccc(F)cc3)nc2-c2ccccc2Cl)C1 (configuration not stated)	13µM
C[C@H]1[C@@H]2[C@@H](O)C([C@H](C)C(=O)NCc3ccccc3)CC[C@@]2(C)CC[C@@H]1NC(=O)c1ccc(C#N)cc1 (some centres not stated)	.
CCN(CC)Cc1ccc2c(c1)CN(C(=O)N(CC)CC)CCO2	.
O=C(Nc1cccc(Cl)c1Cl)N1CCC2(CC1)SCC(=O)N2Cc1ccco1	.
COc1ccc(-c2nc(C)nc3c2CN([S+](=O)([O-])c2cccc(OC)c2)CC3)cc1	.
COCCNC(=O)[C@@H]1C[C@H](Oc2cccnc2)CN1C(=O)Cc1c[nH]c2ccccc12	.
O=C(Cn1ncc2c3ccccc3n(Cc3ccccc3)c2c1=O)N1CCCCCC1	.
COc1cc(NC(=O)Cn2c(-c3ccccc3)nc(C)c(CCO)c2=O)cc(OC)c1OC	.
Cc1ccn2c(Nc3ccccc3C)c(-c3ccccn3)nc2c1	3.2µM
Cc1nc2ccc(C(=O)N3CCC(OCc4cccnc4)CC3)cc2nc1C	.
CC(C)n1c(C2CCN(C(=O)CCc3nc4ccccc4s3)CC2)nn(C)c1=O	.
COc1ccc(OCc2nc(C)c(CCO)c(=O)n2CC(=O)Nc2cccc(C)c2C)cc1	.
COc1ccccc1C(=O)N1CCCC2(C1)NC(=O)c1ccccc1O2 (configuration not stated)	.
Cc1ccc(C)c(C(=O)N2CCC(n3cnnc3C3CC3)CC2)c1	.
NC(=O)Cn1ccc2cc(OCC3CCN(C(=O)COc4ccccc4)CC3)cnc21	.
CCC1Oc2ccc(NC(=O)Cc3ccc(F)cc3)cc2CN(Cc2ccc(Cl)cc2)C1=O (configuration not stated)	.
SMILES	Pf Dd2 inh
Cc1cccc(NC(=O)Cn2c(=O)n(Cc3ccc(C(=O)NCc4ccc5c(c4)OCO5)cc3)c(=O)c3ccccc32)c1	4µM
COc1ccc(C(=O)N2CCn3c(nn(-c4ccncc4)c3=O)C2)cc1	.
COc1cccc(NCc2nnc3n2CCCCC3)c1	.
Cc1cccn2c(=O)c(/C=C(\C#N)c3nc4ccccc4s3)c(Oc3ccc(F)cc3)nc12	3.16µM
Cc1c(C)n(C)c2ccc(C(=O)NCCCN3CCCCC3)cc12	.
COCC(=O)Nc1ccc(-c2c(-c3ccccc3OC)nn(-c3ccc(C)cc3)c2OC(C)=O)cc1	.
COc1ccccc1N1CCN(C(=O)c2cc3ccc4ccc(C)[nH]c4c3n2)CC1	13µM
Cc1cccc(Nc2ncnc3onc(-c4ccc(Cl)cc4)c23)c1C	.
O=C1c2ccccc2-c2onc3c(Br)cc(NC4CCCCC4)c1c23	.
CSc1ccc(-c2nc(CN3CCN(C(C)=O)CC3)c(C)o2)cc1	.
COc1ccc(Cl)cc1NC(=O)c1cc(S(=O)(=O)N2CCC(C)CC2)cn1C	.
O=C1NC2(CCCN(C(=O)c3ccc(F)cc3)C2)COc2ccccc21 (configuration not stated)	.
Cc1cccc(C(=O)N2CCN(C3CCN(C)C3=O)CC2)c1 (configuration not stated)	.
O=C(Cc1ccccc1)N1CCC[C@H]1c1nc(-c2ccccc2)no1	10µM
Cc1nn2c(c1-c1ccccc1C(C)C)N(C(=O)Cc1ccc(O)cc1)CCC2	.
CN(C)c1ccc(CN2CCC3(C2)NC(=O)c2ccccc2O3)cc1 (configuration not stated)	.
COC1CCOC2(CCN(C(=O)Cc3ccccc3F)CC2)C1 (configuration not stated)	.
O=C1c2cnc(-c3ccc(F)cc3F)nc2OCCN1Cc1ccc(F)cc1F	.
COc1ccccc1Nc1ncc2c(n1)CN(C(=O)c1cccc(O)c1)CCN2	.
CN(Cc1ccon1)C(=O)c1ccc2c(c1)[nH]c(=O)n2C1CCC(O)CC1 (configuration not stated)	.
CCCC1(CO)CCCN(Cc2cc(OC)c(OC)cc2F)C1 (configuration not stated)	.
